Bioassay records as filed in PubChem BioAssay.
The list is not random: actives were taken first. Their share in the collection is about 3.5%.
TROY signal inh = inhibitors of TROY-driven NF-kB signaling, primary screen, Q293 LMP1-TROYcd cells, NF-kB luciferase, uHTS. Q293 LMP1-TROYcd NF-kB luciferase reporter, 4 h. 360,000 tested, 0.98% active. inhibition, % at 10 µM. AID 1347056, 2019;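 active means compounds whose plate-normalised and pattern-corrected inhibition of the luciferase reporter signal at the single screening dose is 50% or more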
PPC-1+TRAIL kill = compounds killing PPC-1 cancer cells with TRAIL present, primary screen, TRAIL potentiator project, ATPLite luminescence, uHTS; PPC-1 cells + TRAIL, ATPLite viability luminescence; cell killing (% activity), % at 4 µM or 5 µM; 220,000 tested, 0.41% active; AID 1443, 2008;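 active means cell killing above 50% in the first pass at 4 µM, then a duplicate retest at 5 µM averaging 50% or more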;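 further: plate controls were cells with TRAIL plus DMSO for no effect and medium-only wells lacking cells for full effect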
TRAIL sens C8 = viability loss with TRAIL in NB7+C8 cells, primary screen, TRAIL sensitizer project, cell-based, ATPlite luminescence; inhibition (viability loss, TRAIL sensitization), % at 10 µM; 360,000 tested, 1% active; AID 624354, 2012;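 active means compounds causing at least 50% loss of cell viability in the single-dose screen, relative to plate controls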
TWEAK-Fn14 inh = inhibitors of TWEAK-Fn14 signaling, primary screen, luciferase reporter cells, uHTS; TWEAK-stimulated Fn14 reporter cells, luciferase luminescence, 8 h; inhibition, % at 10 µM; 360,000 tested, 2% active; AID 1159606, 2016; in the data active means inhibition above about 50%
HSP90 inh = HSP90 inhibitors, primary screen, cell lysate, luminescence; Rabbit reticulocyte lysate, luciferase refolding luminescence, 3 h; inhibition, % at 5.6 µM; 290,000 tested, 0.91% active; AID 1789, 2009;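 active means inhibition above the screen-wide mean plus 3 SD, computed separately per campaign, cut at about 16% in these data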;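 further: 0% = DMSO wells and 100% = 60 µM geldanamycin wells; inhibitors lower the luminescence because luciferase stays unfolded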
Platelet DG rel = inhibitors of platelet dense granule secretion, primary screen, cell-based, MLPCN, human platelets; human platelet-rich plasma, SFLLRN dense granule ATP release, luminescence; inhibition, %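 (compounds screened at 7.5 µM in platelet-rich plasma)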; 300,000 tested, 0.22% active;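 active means mean replicate score, as percent of positive control, at or above 50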
An asterisk follows results filed as active; x = not tested or not shown.

SMILES	TROY signal inh	PPC-1+TRAIL kill	TRAIL sens C8	TWEAK-Fn14 inh	HSP90 inh	Platelet DG rel
COc1ccc(C2=Nn3c(nnc3-c3ccccc3F)SC2)cc1OCC1CC1	51*	x	4	13	x	x
c1cnc2ccc3ncccc3c2c1	1	30	-28	0	6	-8
CC(C)CCN(C(=O)Cc1ccc(Cl)c(Cl)c1)c1c(N)n(Cc2ccccc2)c(=O)[nH]c1=O	8	16	15	-5	0	7
COc1c2c(cc3oc(=O)c4c5ccc(O)cc5oc4c13)OC(C)(C)CC2	77*	x	24	77*	x	0
CN1OC[C@@H]2CN(C(=O)C(C)(C)C)[C@H](c3ccc(-c4cc5ccccc5o4)cc3)C[C@@H]21	11	x	13	19	x	x
O=[N+]([O-])c1ccc(N2CCCC2)nc1N1CCCC1	1	11	3	-9	4	4
O=C(CCNC(=O)c1ccccc1)OCC(=O)c1ccccc1	2	10	2	9	0	-2
Cc1cc(C(F)(F)F)nn1CC(=O)NNC(=S)Nc1ccc(F)cc1	-9	-6	-1	9	0	10
O=C(CCl)N1CCCC1c1ccc2c(c1)OCCO2 (stereo not given)	-4	x	65*	25	1	-7
Cn1nc([N+](=O)[O-])nc1Oc1ccccc1F	7	48	-2	6	0	-59
CC(C)c1ccc(S(=O)(=O)/N=C2/C=C(Sc3ncn[nH]3)C(=O)c3ccccc32)cc1	62*	39	8	92*	60*	x
CCC(O)(CC)C(=O)NN(C(=O)CCl)c1ccccc1	2	-6	19	23	2	-18
CC(C)CC(NC(=O)OCc1ccccc1)C(=O)NC(Cc1ccccc1)C(=O)CCl (stereo not given)	-8	x	90*	34	x	x
Nc1c(Cl)ncnc1N/N=C/c1ccc2ccccc2n1	-19	62*	43	-33	-2	x
Cc1ccccc1-c1nc2sc(C)c(C)c2c(=O)o1	-40	x	-4	-36	-3	-2
O=C(OCc1cccc(Cl)c1)c1cc([N+](=O)[O-])ccc1N1CCOCC1	67*	x	20	2	x	9
c1ccc2c(c1)nc(Nc1ccc(N3CCCCC3)cc1)c1nncn12	36	14	12	51*	4	-10
C=C1CCC[C@]2(C)C[C@H]3OC(=O)C(CNC(CC)CO)[C@H]3CC12 (stereo not given in full)	3	x	0	57*	3	-6
CCC(C)(C)C1CCc2[nH]nc(C(=O)NN)c2C1 (stereo not given)	69*	2	-9	45	13	7
c1ccc(-c2nnc(-c3ccncc3)nc2-c2ccccc2)cc1	10	10	-1	-17	-1	-2
COc1ccc(N2CCN(C(=O)NCc3cccc(OC)c3)CC2)cc1	-7	x	-8	4	5	-10
CC(=O)c1sc(NC(=O)C=C(C)C)nc1C	-39	14	8	-12	-2	4
CCc1ccc(S(=O)(=O)N(C(=O)c2ccncc2)c2ccc(OC(=O)c3ccncc3)cc2)cc1	54*	-16	3	46	3	-7
Clc1ccccc1-c1nnc(-c2ccc3c(c2)OCO3)o1	-28	47	56*	17	1	23
CN(C)CCN(Cc1ccccc1)S(=O)(=O)c1ccc(-c2ccc(=O)[nH]n2)s1	-8	x	6	-6	-3	51*
SMILES	TROY signal inh	PPC-1+TRAIL kill	TRAIL sens C8	TWEAK-Fn14 inh	HSP90 inh	Platelet DG rel
O=C(N[C@H]1C/C=C\C[C@@H](CC(=O)N(CCO)Cc2ccccc2)C(=O)NC[C@H](c2ccccc2)OC1=O)OCC1c2ccccc2-c2ccccc21	21	x	18	51*	x	x
O=C(CC(Nc1ccc(Cl)cc1)C(=O)O)c1ccccc1 (stereo not given)	-36	44	62*	-26	-3	4
COc1cc(CN2C[C@@H](CO)O[C@@H](n3cnc4c(NC5CC5)ncnc43)C2)cc(OC)c1OC	-7	x	4	-17	x	x
COc1ccc2c(c1)c(CC(=O)OCC(=O)O)c(C)n2C(=O)c1ccc(Cl)cc1	-2	24	-7	-9	-3	-6
CCOC(=O)c1cc([N+](=O)[O-])sc1N	-5	-10	-9	2	0	-4
CCCc1cc(CNC(=O)C2CCC(=O)N(Cc3ccccc3OC)C2)on1 (stereo not given)	-21	x	-15	-11	-8	2
COC(=O)c1ccc(/C=C2/SC(=S)N(CCCC(=O)Nc3ccccn3)C2=O)cc1	28	20	-1	9	3	1
CCCn1c(C(O)c2cc(OC)c(OC)c(OC)c2)nc2ccccc21 (stereo not given)	-2	x	-13	6	0	-2
Cc1ccsc1CN(C)c1ncnc2ccc(-c3ccoc3)cc12	30	x	-9	68*	x	x
COc1cc(OC)cc(C(=O)NCC(=O)NCCN2C(=O)S/C(=C\c3ccc4c(c3)OCO4)C2=O)c1	-29	x	23	-15	x	x
O=C(N[C@@H]1C/C=C\C[C@@H](CC(=O)N(CCO)Cc2ccccc2)C(=O)NCCOC1=O)OCC1c2ccccc2-c2ccccc21	10	x	-4	-11	x	x
CC(C)(C)NC(=S)Nc1ccc(Br)cc1	-8	12	-2	7	1	0
Cc1cc(C)cc(NS(=O)(=O)c2ccc3c(c2)c(=O)n(C)c(=O)n3C)c1	14	17	80*	26	3	1
CCOc1cc(/C=N/N=C(N)N)ccc1OCc1ccc(Cl)cc1	-14	50*	87*	10	0	-1
Cc1cccc(NC(=O)CN2CCN(C(=O)c3ccc(OCc4cn5ccccc5n4)cc3)CC2)c1C	17	x	-5	-15	x	x
CC(CCN1CCOCC1)c1ccccc1 (stereo not given)	5	x	-30	60*	0	-6
C=CC[C@@H](CC(=O)NCCO)C(=O)N[C@@H](C)COC(=O)[C@H](CC=C)CC(=O)OC(C)(C)C	-9	x	1	4	x	x
C=CCNC(=O)NC(=O)COC(=O)c1ccccc1Sc1ccc(C(F)(F)F)cc1[N+](=O)[O-]	12	12	-7	1	0	-2
CN(C)c1cccc(Nc2ccc(-c3ccc(OC(F)(F)F)cc3)cn2)c1	-21	x	4	-2	x	x
O=[N+]([O-])c1ccccc1CSc1ccccn1	-2	-10	-4	-25	1	3
CC(C)CCNC(=O)CN(C(=O)CCC(=O)Nc1nccs1)c1ccc2c(c1)OCCO2	69*	x	-6	78*	5	4
